Measured values published in the supplement of paper PMC6555819.

Tests used:
Experiment in all cases: PBM binding z-score (relative to random genomic background probes); higher = stronger binding; sequences stand for … in GC…GCGATTGACAGCGTAGAATGAAGG
[1] = tested on: FXR:RXRa (NR concentration 270 nM, RXRa partner concentration 90 nM)
Outline: (§1)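 Probes were double-stranded and carried 34-nt variable regions with direct-repeat seeds, single-nucleotide variants, half-site ablations and random human genomic background sequences, printed on custom Agilent 4×180K protein-binding microarrays. Arrays were incubated 1 h with ligand-free nuclear receptor dimers in PBS pH 7.4, 2% milk, 0.02% Triton X-100, 1 mM DTT, 0.2 mg/mL BSA and 0.4 mg/ml salmon testes DNA. Antibodies against each partner (one per run) detected binding, and scanned fluorescence was regression-normalized. Binding z-scores use the random background probes as reference.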

[2] = tested on: LXRa:RXRa (NR concentration 270 nM, RXRa partner concentration 90 nM)
Outline: as §1

[3] = tested on: LXRa homodimer (NR concentration 270 nM)
Outline: as §1

[4] = tested on: LXRb:RXRa (NR concentration 270 nM, RXRa partner concentration 90 nM)
Outline: as §1

[5] = tested on: LXRb homodimer (NR concentration 270 nM)
Outline: as §1

[6] = tested on: PPARa:RXRa (NR concentration 270 nM, RXRa partner concentration 90 nM)
Outline: as §1

[7] = tested on: PPARg:RXRa (NR concentration 180 nM, RXRa partner concentration 90 nM)
Outline: as §1

[8] = tested on: PPARg:RXRa 270nM:90nM, anti-RXR (NR concentration 270 nM, RXRa partner concentration 90 nM)
Outline: as §1

[9] = tested on: PPARg:RXRa 30nM:10nM, anti-RXR (NR concentration 30 nM, RXRa partner concentration 10 nM)
Outline: as §1

[10] = tested on: PPARg:RXRa 90nM:30nM, anti-RXR (NR concentration 90 nM, RXRa partner concentration 30 nM)
Outline: as §1

[11] = tested on: PPARg:RXRa DBDmut IVT, anti-RXR (DBD mutation: RXRa K156A/R161A, NR concentration 270 nM, RXRa partner concentration 90 nM)
Outline: as §1

[12] = tested on: PPARg:RXRa IVT, anti-PPARg (NR concentration 270 nM, RXRa partner concentration 90 nM)
Outline: as §1

[13] = tested on: PPARg DBDmut:RXRa IVT, anti-PPARg (DBD mutation: PPARg1 K132A/R137A, NR concentration 270 nM, RXRa partner concentration 90 nM)
Outline: as §1

[14] = tested on: PPARg DBDmut IVT, anti-PPARg (DBD mutation: PPARg1 K132A/R137A, NR concentration 270 nM)
Outline: as §1

[15] = tested on: PPARg homodimer (NR concentration 180 nM)
Outline: as §1

[16] = tested on: PXR:RXRa (NR concentration 270 nM, RXRa partner concentration 90 nM)
Outline: as §1

[17] = tested on: PXR homodimer (NR concentration 270 nM)
Outline: as §1

[18] = tested on: RARa:RXR (NR concentration 270 nM, RXRa partner concentration 90 nM)
Outline: as §1

[19] = tested on: RARa homodimer (NR concentration 270 nM)
Outline: as §1

[20] = tested on: RARb:RXRa (NR concentration 270 nM, RXRa partner concentration 90 nM)
Outline: as §1

Row | Sequence | PBM binding z-score [1] | PBM binding z-score [2] | PBM binding z-score [3] | PBM binding z-score [4] | PBM binding z-score [5] | PBM binding z-score [6] | PBM binding z-score [7] | PBM binding z-score [8] | PBM binding z-score [9] | PBM binding z-score [10] | PBM binding z-score [11] | PBM binding z-score [12] | PBM binding z-score [13] | PBM binding z-score [14] | PBM binding z-score [15] | PBM binding z-score [16] | PBM binding z-score [17] | PBM binding z-score [18] | PBM binding z-score [19] | PBM binding z-score [20]
1 | AGAACGAGGGCAATTAGTTGATAGCACGGGTGGC | 0.559 | 0.389 | -0.309 | 0.306 | -0.23 | 1.64 | 1.31 | 0.81 | -0.134 | 0.104 | 3.45 | 2.65 | 0.442 | -0.255 | 0.218 | 0.729 | 1.02 | 0.412 | 0.215 | 2.06
2 | TCTTGTAGATCAAGCAGGTTACGAAAGCCTGAGT | 0.426 | 0.343 | -0.343 | 0.659 | -0.527 | 1.03 | 0.00625 | 1.34 | 2.5 | 1.88 | 1.76 | 1.04 | -0.0946 | 0.435 | 0.37 | 0.615 | -0.0528 | 0.951 | -0.22 | 0.516
3 | CTACCAAGGTGAACAAGGTCGTTGACTACTATTC | 1.83 | 1.79 | 0.0971 | 1.79 | -0.0485 | 2.65 | 1.41 | 1.68 | 0.448 | 0.985 | 2.76 | 2.84 | 0.603 | 0.324 | 0.75 | 2.98 | 2.72 | 2.61 | 0.269 | 2.29
4 | TATCCTAGGTCATTCAGGGGCCAGTATAGAAAGC | 5.25 | 5.67 | 4.76 | 3.96 | 4.11 | 4.18 | 3.29 | 3.8 | 1.64 | 3.05 | 4.17 | 4.85 | 1.68 | 2.21 | 3.21 | 3.08 | 0.861 | 3.84 | 1.26 | 4.08
5 | GCTAGCAGGCCATTTGGGTCACCCAATGACGGGC | 0.339 | -0.142 | -0.557 | 0.0231 | -1.02 | 1.67 | 0.947 | 0.784 | -0.28 | 0.167 | 1.07 | 2.71 | -0.843 | -0.885 | -0.136 | 0.692 | 0.0143 | 1.02 | -0.844 | 1.62
6 | AATACAGGGTCACTAGACCAGAGTAGGTACGAAT | 5.74 | 4.72 | 0.962 | 3.65 | 0.659 | 5.33 | 6.24 | 5.76 | 2.72 | 4.31 | 2.98 | 4.48 | 1.64 | 0.757 | 1.41 | 3.05 | 0.6 | 4.02 | 0.657 | 4.12
7 | CAAACTAGGTCATAGGTCAAAGTCGAGCCAACCA | 7.12 | 5.85 | 3.78 | 5.36 | 1.14 | 7.84 | 12.8 | 10.5 | 11.6 | 12 | 8.12 | 8.93 | 3.18 | 1.68 | 3.4 | 5.05 | 0.241 | 7.38 | 0.929 | 4.76
